SW480 rereplic – induces DNA re-replication in SW480 colon adenocarcinoma cells. SW480 DNA re-replication, Hoechst DNA content imaging, 48 h. Potency, µM (highest dose often 46.1 µM), usual class: activators. actives 1.8% (n = 340,000). AID 624297; further: nearly all actives have a fitted effect of over 55% in size
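Image-based DNA-content assay: after two days of treatment, nuclei were labelled with the DNA dye Hoechst and imaged, and hits were compounds raising the count of nuclei showing high fluorescence intensity.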
MCF10A rerep – induces DNA re-replication in MCF 10a normal breast cells; MCF 10A DNA re-replication, Hoechst nuclear intensity, 48 h; Potency, µM (top dose mostly 46.1 µM), actives largely listed as activators; actives 2.9% (n = 350,000); further: nearly all actives have a fitted effect of over 50% in size
HT1080NT lethal – kills 2HG-producing HT-1080-NT fibrosarcoma cells; HT-1080-NT fibrosarcoma viability, CellTiter-Glo ATP luminescence, 48 h; actives 1.6% (n = 360,000); Potency, µM (titrated, usually from 46.1 µM), most hits filed as cytotoxic;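 further: NT is the 2HG producing partner of a matched IDH1 knockdown line; nearly all actives have a fitted effect of over 55% in size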
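Fibrosarcoma NT cells, 750 per well in 5% FBS RPMI, were exposed to compound for 48 hours. Viability: CellTiter-Glo luminescence.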
KB-V1 cytotox – kills drug-selected multidrug resistant KB-V1 cells; KB-V1 MDR cells viability, CellTiter-Glo, 72 h; Potency, µM (top dose mostly 46.1 µM), most hits filed as cytotoxic; actives 3.4% (n = 400,000); further: nearly all actives have a fitted effect of over 60% in size
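Readout: CellTiter-Glo luminescence, 10 min after addition. Cells: KB-V1 MDR subline, 72 h at 37 degrees C with compound. Analysis: corrected, normalized data fitted to concentration-effect curves.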
KB-3-1 tox – KB-3-1 parental cell cytotoxicity. KB-3-1 viability, CellTiter-Glo ATP luminescence, 72 h. Potency, µM (top dose mostly 46.1 µM), hits mostly cytotoxic. actives 1.4% (n = 400,000). AID 1347075; further: nearly all actives have a fitted effect of over 60% in size
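Luminescent ATP read-out (CellTiter-Glo) measures survival of drug-naive KB-3-1 cells after 72 h compound exposure at 37 °C. Titration series was screened from lowest to highest concentration, with DMSO vehicle plates as background controls.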
HT1080 IDH1KD tx – kills HT-1080 cells with IDH1 knockdown; HT-1080 IDH1 knockdown viability, ATP luminescence, 48 h; Potency, µM (doses to about 46.1 µM), most hits filed as cytotoxic; actives 2% (n = 360,000); AID 686971
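% activity derives from luminescence (CellTiter-Glo), normalised to DMSO and no-cell wells. HT-1080-IDH1KD cells, 750/well, had 48 h compound exposure at 37 °C.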
A number is an active result; i = inactive; ? = inconclusive; nt = not tested or not shown; ! = not confirmed by another sample; [ ] = remark or other dose. Hits are enriched below; roughly 8% of the tested compounds scored in any of these assays. The call rests on the fitted dose curve; in most records, active means well fitted curve in the direction sought with a large enough effect; inconclusive means small, poorly fitted or top-dose-only effect, or another doubt; inactive means no such curve, though single readings can be large; an effect the other way counts as inactive or inconclusive.

SMILES	SW480 rereplic	MCF10A rerep	HT1080NT lethal	KB-V1 cytotox	KB-3-1 tox	HT1080 IDH1KD tx
O=C(Nc1ccccc1C(=O)N1CCN(Cc2ccccc2)CC1)c1ccc(F)cc1	i	i	i	i	i	i
CCCC(=O)NC(c1ccc(OC)c(OC)c1)c1cc(Cl)c2cccnc2c1O (stereo not drawn)	1.8µM	8.2µM	?	23µM!	?	?
Cc1ccc(C2=CC(c3ccccc3C)n3c(nc4ccccc43)N2)cc1 (stereo not drawn)	nt	nt	nt	i	i	nt
O=C(NCc1cccc(OC(F)(F)F)c1)c1cccc2c1C(=O)c1ccc(-c3ccc(F)cc3OCc3ccccc3)cc1S2(=O)=O	i	i	i	i	i	i
COc1ccccc1N1CCN(/N=C/c2ccc(O)c(O)c2)CC1	13µM	i	i	i	i	?
O=C(O)CN1CCNCCN(CC(=O)O)CCNCC1	2.9µM	i	i	?	?	?
C[C@H](CO)N1C[C@H](C)[C@H](CN(C)C(=O)Nc2cccc(F)c2)Oc2cc(C#CC3(O)CCCC3)ccc2S1(=O)=O	nt	nt	i	i	i	i
O=C(COc1ccccc1C(=O)Nc1ccccc1)Nc1ccccc1F	nt	nt	nt	i	i	nt
COc1cc(/C=N/NC(=O)c2cccc(N3CCCC3=O)c2)ccc1O	?	i	i	i	i	i
Cc1ccc([N+](=O)[O-])cc1NC(=S)NC(=O)C(C)(C)C	i	i	?	i	i	i
Cc1cccc(C2=NN(c3ccccc3)[C@@H](C(=O)N3CCOC3=O)[C@@H]2c2ccc(Cl)cc2)c1	26µM	2.3µM	i	i	i	i
Cc1cc(C(=O)COc2ccccc2C(N)=O)c(C)n1C1CC1	i	0.58µM	i	i	i	i
CCOC(=O)C1CCN(c2nc3c(C)cccn3c(=O)c2/C=C(\C#N)S(=O)(=O)c2ccccc2)CC1	i	i	i	i	i	i
COc1cccc(-c2nc(SCC(=O)Nc3ccc4c(c3)OCCO4)c(-c3ccc(C)cc3)[nH]2)c1	nt	nt	nt	?	21µM	nt
CC(C)OC(=O)C1C(=O)CC(C)(O)C(C(=O)OC(C)C)C1c1ccccc1 (stereo not drawn)	i	i	i	i	i	i
S=C(Nc1ccc(Cl)cc1)c1nc2ccccc2[nH]1	nt	?	?	5.2µM	?	?
COc1ccc(-c2nc(N3CCC(C)CC3)[nH]c(=O)c2C#N)cc1	?	3.7µM	i	?	i	i
CCN1C[C@@H]2[C@@H]3C(=O)N(Cc4ccccc4)C(=O)[C@@H]3[C@](CC)(C1=O)N2C(=O)c1ccc(Cl)c(Cl)c1	i	i	i	i	i	i
O=C(COC(=O)c1ccc[n+]([O-])c1)Nc1ccc([N+](=O)[O-])cc1C(F)(F)F	?	i	i	i	i	i
COc1ccc(CN(C(C)=O)c2cccc(C)c2C)cc1	?	?	16µM	?	?	?
COc1cc2c(cc1OC)C1=C(C#N)CC/C(=N\S(=O)(=O)c3cccc(Cl)c3)N1CC2	i	i	i	16.4µM	?	?
CCn1nc(C)c(C(=O)Nc2cc(Oc3cc(C)cc(C)c3)cc([N+](=O)[O-])c2)c1C	?	23.1µM	?	3.26µM	18.4µM	?
O=C(CN1N=C(c2ccccc2)CCC1=O)NCCN1CCc2ccccc2C1	i	i	i	9.2µM	i	i
CC1(C)Cc2sc3c(=O)[nH]c(=S)[nH]c3c2CO1	i	i	i	i	i	i
CCOc1ccc(Br)cc1C1=CC(=O)C[C@H](c2ccc(OC)cc2)C1	7.3µM	2.9µM	?	16µM	5.8µM	5.8µM
SMILES	SW480 rereplic	MCF10A rerep	HT1080NT lethal	KB-V1 cytotox	KB-3-1 tox	HT1080 IDH1KD tx
O=C(CSC1CN(C(c2ccccc2)c2ccccc2)C1)N/N=C/c1ccccc1	i	?	?	i	i	23µM
NC(=O)c1cnn2c(C(F)(F)F)cc(-c3ccccc3)nc12	i	i	i	?	i	i[9.24 µM]
C=CCCC(=O)Nc1nc(C)c(-c2csc(Nc3ccccc3OC)n2)s1	?	i	?	?	7.3µM	16µM
Cc1ccc(SCc2cc(=O)[nH]c(Nc3nc(C)c4ccc(C)cc4n3)n2)cc1	i	i	i	i	i	i
Cc1nc2c3ccccc3nc(SCC(=O)N3CC(C)CC(C)C3)n2n1 (stereo not drawn)	i	i	i	0.58µM	i	i
COc1ccc(-c2nnc(SC)n2C)cc1	i	i	i	i	i	i
CC(=O)c1c(C(C)=O)c(C)n(-c2cccc([N+](=O)[O-])c2)c1C	i	i	i	i	i	i
COc1ccc(OC)c(-n2nnnc2SCC(=O)N2CCN(C(=O)c3ccco3)CC2)c1	i	i	i	i	?	i
Cc1cccc2cc3c(N)c(C(=O)N4CCc5ccccc54)sc3nc12	?	?	i	9.2µM	?	?
C/C(=N\NC(=O)c1cc(-c2cccnc2)nc2ccccc12)c1ccccc1O	i	?	i	6.5µM	i	9.2µM
O=C1/C(=C/C=C/c2ccco2)SC(=S)N1c1ccc(O)cc1	i	i	i	i	i	i
CCOC(=O)c1c(C)[nH]c(C)c1C(=O)CSc1nnnn1-c1ccccc1	i	i	i	?	i	i
CCOC(=O)/C(=C/c1ccc(N2CCC(c3ccccc3)=N2)cc1)C(C)=O	?	?	i	i	i	i
Cc1noc(C)c1NC(=O)NCCN1CCN(Cc2ccccc2)CC1	i	i	i	i	i	i
COc1ccc(C(=O)C(OC(=O)c2ccc(C)c(NC(C)=O)c2)c2ccccc2)cc1 (stereo not drawn)	i	i[0.0737 µM]	i	i	i	i
CCOC(=O)C1C(C(=O)OCC)C1(c1ccccc1)c1ccccc1 (stereo not drawn)	i	?	i	10µM	i	i
O=C(NC(c1ccc(-c2ccccc2)cc1)c1cnccn1)C1CCN(Cc2ccc(Oc3ccccc3)cc2)CC1 (stereo not drawn)	nt	nt	13µM	i	?	?
CC(=O)NCCNC(=O)c1ccc(Sc2ccccc2)c([N+](=O)[O-])c1	i	?	i	i	i	i
Cn1nnnc1SCCNCc1ccccc1OCc1ccc(Cl)cc1	i	i	?	i	i	?
COc1ccc(NC(=O)c2cc(S(=O)(=O)N3CCCC3)oc2C)cc1	i	i	i	?	i	i
CN1/C(=C/C=C(/C#N)C(N)=O)C(C)(C)c2ccccc21	6.3µM	5µM	5.8µM	?	2.6µM	5.8µM
COc1ccc(/C=C/C(=O)c2cc(Cl)cc(Cl)c2O)c(OC)c1	i	i	i	i	i	i
COC(=O)c1[nH]c2ccccc2c1NC(=O)c1c(F)cccc1F	i	i	i	i	i	i
Cn1nc(C(F)(F)F)c(-c2ccc(F)cc2)c1NC(=O)Nc1ccc(F)cc1	i	i	23µM	?	?	?
O=C(Nc1cccc(S(=O)(=O)N2CCCCC2)c1)c1ccccc1NS(=O)(=O)c1ccc(F)cc1	?	?	?	20.6µM	?	23.1µM
